According to PubChem BioAssay (Tox21):
Inconclusive results are not listed. Where a call stands in place of a potency, no number is given. A number with no mark means an inactive call. The source made the active and inactive calls. Calls follow the shape of the dose curve; as a rule, active = well fitted activation curve with a large enough effect in the signal ratio in the repeat runs (not every such curve was filed as active); inconclusive = weak or mixed curves, or effect the other way; inactive = no such curve, though single readings can be large or run the other way; the % refers to the signal ratio.

Assay: qHTS assay for small molecule agonists of the antioxidant response element (ARE) signaling pathway (AID 743202)
Conditions: HepG2 ARE-bla reporter, beta-lactamase FRET, 16 h; series mostly up to 73.3 µM
Text: U.S. Tox21 Program National Center for Advancing Translational Sciences [NCATS] NIH Chemical Genomics Center [NCGC] U.S. Environmental Protection Agency [EPA] National Institutes of Environmental Health Sciences [NIEHS] National Toxicology Program [NTP] U.S. Food and Drug Administration [FDA] Tox21 Assay Overview: Oxidative stress has been implicated in the pathogenesis of a variety of diseases ranging from cancer to neurodegeneration. The antioxidant response element (ARE) signaling pathway plays an important role in the amelioration of oxidative stress. The CellSensor ARE-bla HepG2 cell line (Invitrogen) can be used for analyzing the Nrf2/antioxidant response signaling pathway. Nrf2 (NF-E2-related factor 2) and Nrf1 are transcription factors that bind to AREs and activate these genes. The CellSensor ARE-bla Hep G2 cell line contains a beta-lactamase reporter gene under control of the Antioxidant Response Element (ARE) stably integrated into HepG2 cells. The activation of the report gene under culture conditions can be detected by fluorescence intensity. This cell line has been used to screen the Tox21 10K compound library to identify agonists that induce oxidative stress.
Tox21 Assay Protocol Summary: The ARE-bla cells were dispensed at 2,000 cells/5 ul/well in 1536-well black wall/clear bottom plates using a Multidrop dispenser. After the assay plates were incubated at a 37 C/5% CO2 incubator for 5 hours, 23 nL of compounds dissolved in DMSO, positive controls or DMSO only was transferred to the assay plate by a pin tool. The plates were incubated at 37 C for 16 hours. After 1 uL of LiveBLAzer B/G FRET substrate was added using a Flying Reagent Dispenser, the plates were incubated at room temperature for 2 hours, and fluorescence intensity was measured by an Envision plate reader.
Potency is read from the fitted curve at half-maximal effect.

Structure (SMILES) | Potency | activation
CC(C)OCCO | inactive | 
CNCCc1ccccn1 | inactive | 
CC(C)(C)C(=O)CCc1ccc(Cl)cc1 | inactive | 
CN(C)CCc1c[nH]c2ccc(C[C@H]3COC(=O)N3)cc12 | inactive | 
CC(=O)SC[C@@H](C)C(=O)N1CCC[C@H]1C(=O)N[C@@H](Cc1ccccc1)C(=O)O | inactive | 
Cc1ccc2ccccc2n1 | inactive | 
CCOCCOCCOC(C)=O | inactive | 
CC(=O)Nc1ccc(OCCOCCOc2ccc(NC(C)=O)cc2)cc1 | inactive | 
CCC(C)c1nccnc1OC (stereo not given) | inactive | 
COC(=O)C(c1ccccc1Cl)N1CCc2sccc2C1 (stereo not given) | inactive | 
Nc1cc(S(=O)(=O)O)ccc1O | inactive | 
N=C(N)N1CCc2ccccc2C1 |  | -8.74% [at 8.36 µM]
C=CCCCCCCCCOC(C)=O | inactive | 
CC(C)CC(O)Cc1ccccc1 (stereo not given) | inactive | 
CC(=O)/C=C/C=C1/C2CCC(C2)C1(C)C (stereo not given) | inactive | 
C/C=C(\C)C=O | inactive | 
CCCCN(CCCC)CCCCCCN(CCCC)CCCC | inactive | 
OCCC(F)(F)C(F)(F)C(F)(F)C(F)(F)C(F)(F)C(F)(F)F | inactive | 
CN(C)c1ccncc1 | inactive | 
CC(O)CCCCn1c(=O)c2c(ncn2C)n(C)c1=O (stereo not given) | inactive | 

Structure (SMILES) | Potency | activation
CCO/C=C1\N=C(c2ccccc2)OC1=O | inactive | 
CC(C)C(C)C | inactive | 
CCCCCCCCCCCCCCCCN(C)C |  | 0.808% [at 8.36 µM]
CCCCCCCC(=O)N(C)C | inactive | 
CCOC(=O)CC | inactive | 
CCCCNCC | inactive | 
CCOC(=O)CC(C(C)=O)C(C)=O | inactive | 
CC[N+](C)(CC)CC | inactive | 
CC(=O)SCC(CC(=O)c1ccc(C)cc1)C(=O)O (stereo not given) | inactive | 
N=C(N)N | inactive | 
O=C[C@@H](O)[C@H](O)[C@H](O)CO | inactive | 
CCN1CCN(C(=O)N[C@@H](C(=O)N[C@@H]2C(=O)N3[C@@H]2SC(C)(C)[C@H]3C(=O)O)c2ccccc2)C(=O)C1=O | inactive | 
CCN(CC)CC | inactive | 
CCOC(=O)CN1CCCC1=O | inactive | 
CCOc1ccccc1OCCN[C@H](C)Cc1ccc(OC)c(S(N)(=O)=O)c1 | inactive | 
C/C(Cl)=C/CCl | 31.2 µM (active) | 
C=CCn1cc[n+](C)c1 | inactive | 
BrCCOc1ccccc1 | inactive | 
NNC(=O)CCCCC(=O)NN | inactive | 
COC(=O)c1ccc(C(=O)O)cc1 | inactive | 
